Sfp inh: inhibitors of Bacillus subtilis Sfp phosphopantetheinyl transferase. Q9F4F7. Biochemical Sfp PPTase activity, qHTS. Potency, µM, inactives show largest response in the series, negative = inhibition, actives largely listed as inhibitors. hit rate 3.5% among 310,000;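 note: the enzyme is Sfp with the accession as filed and its product quenches rhodamine fluorescence; 0% = enzyme reaction without inhibitor and -100% = no enzyme wells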
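Sfp 15 nM + cpd, 15 min RT; start w/ rhodamine-CoA 5 uM, BHQ-2-YbbR 12.5 uM (final); 50 mM Hepes pH 7.6, 10 mM MgCl2, 0.01% NP-40, 0.01% BSA; read 525/598 nm at 0 and 30 min.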
HP1b binding inh: HP1-beta chromodomain-methylated histone interaction inhibition. P83916. AlphaScreen HP1-beta / biotin-H3K9me3 peptide binding. Potency, µM (top dose mostly 114 µM), for inactives: at the highest dose activity change, negative = inhibition, hits mostly inhibitors. hit rate 0.56% among 390,000; note: nearly all actives have a fitted effect of over 70% in size
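AlphaScreen: HP1-beta (50 nM) preformed 30 min with biotin-H3(1-18)K9me3 peptide (50 nM) in PBS pH 7.4, 0.01% Tween-20. Compound added for 30 min at RT, then streptavidin donor/nickel chelate acceptor beads (10 ug/mL) for 30 min.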
JMJD2A Tudor: blocks the human JMJD2A Tudor domain; AlphaScreen JMJD2A-Tudor / H3K4me3 peptide binding; Potency, µM (titrated, usually from 114 µM), without a hit: at the top dose activity change, negative = inhibition, actives largely listed as inhibitors; hit rate 4.4% among 390,000; O75164; note: % is set by controls: 0 for no effect and ±100 for the full control effect; nearly all actives have a fitted effect of over 50% in size
G9a block: blocks human histone lysine methyltransferase G9a; Q96KQ7; G9a H3K9 monomethylation, AlphaScreen, 2 h; Potency, µM (doses to about 102 µM), for the others: at the highest dose activity, negative = inhibition, usual class: inhibitors; hit rate 8.8% among 350,000; AID 504332; note: % is set by controls: 0 for no effect and ±100 for the full control effect; nearly all actives have a fitted effect of over 75% in size
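Compounds were preincubated with 20 nM G9a for 15 min, after which biotinylated H3K9 peptide (500 nM) and SAM (20 uM) started a 2 h room-temperature reaction. Monomethylated product was quantified by antibody-based AlphaScreen chemiluminescence.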
BAZ2B inh: BAZ2B (human) inhibition. Q9UIF8. AlphaScreen BAZ2B-H3K14Ac peptide displacement. Potency, µM (doses to about 114 µM), for the others: at the top dose activity change, negative = inhibition, actives largely listed as inhibitors. hit rate 4.4% among 360,000. AID 504333; note: % is set by controls: 0 for no effect and ±100 for the full control effect; nearly all actives have a fitted effect of over 60% in size
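Inhibition is scored as reduced AlphaScreen emission. The BAZ2B/b-H3(5-23)K14Ac complex (50 nM each) in PBS pH 7.4, 0.01% Tween-20 meets compound (up to 110 uM) for 30 min at RT before bead addition.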
The depositor's hits bear a star; ! = not active in a repeat; [ ] = another dose, or the depositor's remark. In the library only some 12% were active in any assay of this set; here they are far more common. Calls come from the whole dose curve; as a rule, active = well fitted curve in the direction sought with a large enough effect; inconclusive = small, poorly fitted or top-dose-only effect, or another doubt; inactive = no such curve, though single readings can be large; an effect the other way counts as inactive or inconclusive. Potency is the fitted concentration of half-maximal effect.

Cn1cccc1/C=N/N1CCN(c2ccccn2)CC1 was read as Sfp inh -82.8%, HP1b binding inh -58.1%, JMJD2A Tudor inconclusive, G9a block 15.8µM* and BAZ2B inh 50.1µM*.
O=C(CN1CCCCCCC1)Nc1ccc(Cl)cc1Cl was read as Sfp inh 10.7%, HP1b binding inh 89.7%, JMJD2A Tudor 51.6% and G9a block 120.8%.
For N[C@@H](C(=O)O)c1ccc(C(=O)O)c(O)c1 the results were Sfp inh 11.9%.
Screening CCN1CCN(C(=O)c2ccc3c(c2)N(Cc2cccc(F)c2)C(=O)c2ccccc2S3)CC1 returned HP1b binding inh 17.3%, JMJD2A Tudor 79.4µM*, G9a block inconclusive and BAZ2B inh -17.8%.
O=C(Nc1c(-c2ccccc2)nc2ccccn12)c1ccc(Br)cc1 was read as HP1b binding inh 8.0%, JMJD2A Tudor -18.8%, G9a block -3.0%[59 µM] and BAZ2B inh 3.0%.
`COc1cc(-c2nc3ccc4ccccc4c3c3c2CCC3)cc(OC)c1O` gave Sfp inh -14.2%, HP1b binding inh inconclusive, JMJD2A Tudor inconclusive, G9a block 79.4µM* and BAZ2B inh inconclusive.
`Cc1nn(CC(=O)N2CCC(C)CC2)c(=O)c2cc3sccc3n12` gave HP1b binding inh 39.7%, JMJD2A Tudor -1.1%, G9a block 6.7%[59 µM] and BAZ2B inh -13.8%.
`O=C1NC(=Nc2ccccc2Cl)S/C1=C\c1cccc([N+](=O)[O-])c1` gave Sfp inh -7.5%, HP1b binding inh 31.6%, JMJD2A Tudor inconclusive, G9a block inconclusive and BAZ2B inh 50.1µM*.
`COCCn1c(=O)c(-c2ccc(F)cc2)nc2cnc(Oc3ccccc3)nc21` gave Sfp inh 25.5% and G9a block 4.0%[0.501 µM].
For O=C(c1ccc(N2CCCCC2)c([N+](=O)[O-])c1)N(Cc1ccccc1)c1ccccn1 the results were Sfp inh 13.0%, HP1b binding inh inconclusive, JMJD2A Tudor 44.7µM*, G9a block inconclusive and BAZ2B inh 31.6µM*.
Screening CCOC(=O)[C@H](CCc1ccccc1)N[C@@H](C)C(=O)N1[C@H](C(=O)O)C[C@H]2CCC[C@@H]21 returned Sfp inh 17.6% and G9a block -22.0%[12.7 µM].
Screening O=C(Cn1cc([N+](=O)[O-])ccc1=O)NCC1COc2ccccc2O1 (stereo not given) returned HP1b binding inh 16.9%, JMJD2A Tudor -11.8%, G9a block -4.8%[2.33 µM] and BAZ2B inh -11.8%.
COc1cc2c(cc1NC(=O)c1ccccc1C)n(C)c(=O)n2C was read as HP1b binding inh 15.1%, JMJD2A Tudor -22.3%, G9a block -9.9%[59 µM] and BAZ2B inh 50.1µM*.
For COc1ccc(NC(=O)c2c(NCc3ccc(C)o3)sc3c2CCC(C)C3)cc1 (stereo not given) the results were HP1b binding inh -18.5%, JMJD2A Tudor 44.7µM*, G9a block 8.91µM* and BAZ2B inh -34.4%.
For COc1ccc(CCN(C)C(=O)C2CCN(Cc3cccc(OC)c3OC)CC2)cc1OC the results were Sfp inh -27.5%, HP1b binding inh -16.2%, JMJD2A Tudor 3.16µM* and BAZ2B inh inconclusive.
`CCN1CCN(c2cc(C)c3cc(NC(=S)NCCN(C)C)ccc3n2)CC1` gave Sfp inh 5.2%, HP1b binding inh -34.5%, JMJD2A Tudor -15.1%, G9a block 50.1µM* and BAZ2B inh -0.3%.
Screening Cc1ccc(NCc2nnc(SCC(=O)Nc3ccccc3)n2CC2CCCO2)c(C)c1 (stereo not given) returned Sfp inh -12.1%, HP1b binding inh -19.2%, JMJD2A Tudor 56.2µM*, G9a block -11.5%[59 µM] and BAZ2B inh inconclusive.

Screening results from PubChem.
